Rab9 promoter act: Rab9 promoter activation; Potency, µM (titrated, usually from 9.22 µM), inactives show at the highest dose activation, negative = inhibition, actives largely listed as activators; Huh7 Rab9 promoter-luciferase reporter, luminescence, 24 h; AID 485297; 2.8% of 320,000 active; further: % of control where 0% means no effect; nearly all actives have a fitted effect of over 60% in size
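Steps: seed 1500 Huh7 Rab9-luc cells per well, rest 2 h at 37 °C; add compound in DMSO; incubate 24 h; add luciferase reagent, 10 min ambient; read luminescence.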
SMN2 splice up: enhancers of SMN2 splice variant expression | HEK293 SMN2-luciferase splicing reporter, luminescence, 30-36 h | Potency, µM (highest dose often 46.1 µM), for inactives: at the top dose activity change, positive = activation, actives largely listed as activators | 2.8% of 210,000 active | AID 1458; further: % of control where 0% means no effect; nearly all actives have a fitted effect of over 55% in size
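HEK293 cells carry an SMN2 minigene-luciferase reporter in which exon 7 inclusion puts luciferase in frame. Cells were seeded at 2000 cells/well, attached for 10-12 hours, then exposed to compounds for 30-36 hours at 37C before ONE-Glo luminescence.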
FLuc modulator: inhibits or activates purified firefly luciferase, miR-21 counter-screen; purified FLuc, Km substrates, luminescence inhibition; Potency, µM (series often up to 57.5 µM), for inactives: at the top dose activity change, negative = inhibition, usual class: inhibitors; 6.9% of 360,000 active; AID 588342;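 further: plate controls were vehicle for no effect and reference inhibitor for full effect; nearly all actives have a fitted effect of over 55% in size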
Target sequence (P08659 whole entry, looked up): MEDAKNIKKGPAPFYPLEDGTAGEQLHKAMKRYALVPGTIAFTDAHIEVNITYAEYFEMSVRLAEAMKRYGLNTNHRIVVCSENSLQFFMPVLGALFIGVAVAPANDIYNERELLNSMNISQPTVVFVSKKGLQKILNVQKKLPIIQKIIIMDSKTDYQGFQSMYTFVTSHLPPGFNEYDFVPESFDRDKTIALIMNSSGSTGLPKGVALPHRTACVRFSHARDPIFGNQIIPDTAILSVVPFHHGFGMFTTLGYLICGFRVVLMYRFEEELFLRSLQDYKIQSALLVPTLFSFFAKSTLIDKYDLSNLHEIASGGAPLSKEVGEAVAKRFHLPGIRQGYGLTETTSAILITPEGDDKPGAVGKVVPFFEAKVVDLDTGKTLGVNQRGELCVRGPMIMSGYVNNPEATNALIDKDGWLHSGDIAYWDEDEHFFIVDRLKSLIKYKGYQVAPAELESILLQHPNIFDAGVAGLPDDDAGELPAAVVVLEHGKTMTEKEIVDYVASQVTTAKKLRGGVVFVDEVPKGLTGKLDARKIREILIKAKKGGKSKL
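Purified P. pyralis luciferase (10nM final) with 10uM D-luciferin and 10uM ATP (Km levels) in 50mM Tris acetate pH 7.5, 10mM Mg acetate, 0.01% Tween-20, 0.05% BSA; qHTS 6-point titration, ~60 µM downward; luminescence read.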
NPC1 prom act: NPC1 promoter activation | Huh7 NPC1 promoter luciferase reporter, 24 h | Potency, µM (highest dose often 9.22 µM), for the others: at the highest dose activation, hits mostly activators | 2.4% of 320,000 active | AID 485313; further: % of control where 0% means no effect; nearly all actives have a fitted effect of over 60% in size
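Luminescence from an NPC1 promoter-driven luciferase reporter in stably transfected Huh7 cells was measured after 24 h compound treatment at 37 °C, followed by 10 min ambient incubation with luciferase detection reagent.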
ELG1 repair inh: ELG1-dependent DNA repair inhibition. Potency, µM (doses to about 46.1 µM), inactives show top-dose activity change, negative = inhibition, hits mostly inhibitors. HEK293T ELG1-luciferase reporter, luminescence, 16 h; DNA damage induced by 5-fluorouridine. 2.3% of 330,000 active; further: on the % scale 0 is the no-effect control and ±100 the full control effect; nearly all actives have a fitted effect of over 55% in size
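5-Fluorouridine DNA damage + compound/DMSO, 2,000 cells/well, 16 h, 37 °C/5% CO2. ONE-Glo, 30 min RT, luminescence. Readout = decrease in reporter signal.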
ELG1 genotox: genotoxicity induction in ELG1-luciferase HEK293T cells; HEK293T ELG1-luciferase reporter, luminescence, 16 h; Potency, µM (highest dose often 46 µM), for the others: at the top dose activity change, positive = activation, usual class: activators; 1.3% of 330,000 active; further: % of control where 0% means no effect; nearly all actives have a fitted effect of over 60% in size
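Cells (2,000/well) expressing the ELG1-luciferase fusion are dosed by pin tool and kept 16 hr at 37 °C, 5% CO2. Signal comes from ONE-Glo luciferase reagent after 30 min at room temperature.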
The depositor's hits bear a star; u = inconclusive; x = no result shown; [ ] = dose if it differs, or a comment. An excerpt weighted towards active compounds, which were near 9.2% of everything screened. The call rests on the fitted dose curve; in most records, active means well fitted curve in the direction sought with a large enough effect; inconclusive means small, poorly fitted or top-dose-only effect, or another doubt; inactive means no such curve, though single readings can be large; an effect the other way counts as inactive or inconclusive. Potency means the concentration at half of the fitted maximal effect.

SMILES | Rab9 promoter act | SMN2 splice up | FLuc modulator | NPC1 prom act | ELG1 repair inh | ELG1 genotox
CCOC(=O)c1c(-c2ccc(OC)cc2)cn2ccccc12 | -10% | -8% | -17% | -3% | 6% | 2%
N#Cc1ccccc1S(=O)(=O)N1CCN(C(=O)C2COc3ccccc3O2)CC1 (stereo unspecified) | -2% | x | 2% | -1% | u | 1%
COc1cccc(NC(=O)c2cccc(C(=O)Nc3cccc(OC)c3)n2)c1 | -2% | x | u | -4% | u | 2%
O=[N+]([O-])c1ccc(Cc2nnc(-c3ccc(F)cc3)o2)cc1 | 1µM* | 5% | -11% | u | u | -4%
COc1ccc(N=Cc2nc(-c3ccccc3)oc2OC(=O)c2ccccc2)cc1 | u | 119% | 11µM* | 27% | u | u
Cc1nc2scc(-c3ccccc3)c2c(=O)n1/N=C/c1ccco1 | 3% | -6% | 0% | 0% | 15µM* | -3%
COc1ccc(C(=O)O/N=C(\N)c2ccccc2)cc1OC | 3.5µM* | x | 11µM* | 2.8µM* | u | 21µM*
COc1cccc(N/N=C/c2cccc(Br)c2O)c1 | u | x | 6.7µM* | u | u | u
COc1ccc(/C=C/c2ccncc2)c2ccccc12 | x | 3% | -6% | x | x | x
O=C(NCc1ccccc1)c1cc[n+]([O-])cc1 | -3% | x | 0% | 1% | 5% | -1%
Cc1ccc(N2NC(=O)/C(=C/c3ccc(-c4ccc(Cl)c(C(=O)O)c4)o3)C2=O)cc1 | -3% | 9% | 11µM* | 0% | 4% | 0%
Oc1ccc(/C=N/Nc2nc(-c3ccc(Cl)cc3)cc(C(F)(F)F)n2)cc1 | -3% | -24% | 27µM* | 2% | 26µM* | -7%
CCn1c2ccccc2c2nnc(N3CCN(c4ccc(OC)cc4)CC3)nc21 | x | x | 5% | x | x | x
CCOC(=O)Cc1csc(NC(=O)/C=C/c2ccc(Br)o2)n1 | 0% | x | 6.7µM* | 1% | u | -8%
CC(=O)Oc1ccc(-c2nc3ccccc3c(=O)o2)cc1 | 1% | x | 9.5µM* | -5% | 7% | -3%
CCCCNCc1cc2ccccc2o1 | 3% | x | 1% | 0% | u | -3%
N=c1c2c3c(sc2nc2n1CCCCC2)CCCCC3 | u | 6% | 17µM* | u | u | u
CCOC(=O)c1sc(=S)n(-c2ccc(OC)cc2)c1N | -13% | x | 0% | -2% | 9% | 1%
O=C(CN1C(=O)/C(=C\C=C\c2ccccc2)SC1=S)Nc1ccc(F)cc1 | 1% | 4.5µM* | -6% | 0% | u | 4%
CCN(CC)C(=S)SCC(=O)c1ccccc1 | 2.8µM* | 13µM* | 12µM* | 2.2µM* | u | u
CC(=O)NCCCNc1ccc([N+](=O)[O-])cc1 | 16% | u | 19µM* | 15% | u | 2%
CCN1CCOC(=O)C1CC(=O)Nc1cc(C)ccc1OC (stereo unspecified) | x | 3% | -5% | x | x | x
CSc1ccc(-c2nc3c(C)cccn3c2Nc2ccc3c(c2)OCCO3)cc1 | x | -1% | -8% | x | x | x
O=C(NCc1ccc2c(c1)OCO2)Nc1cccc(Cl)c1 | 25% | x | u | 28% | u | u
CCOc1ccccc1CNC(=O)c1cnc2sc(N3CCCCCC3)nn2c1=O | x | x | -14% | x | x | x
SMILES | Rab9 promoter act | SMN2 splice up | FLuc modulator | NPC1 prom act | ELG1 repair inh | ELG1 genotox
CCN(C(=O)COC(=O)c1cc(-c2ccc(C)o2)nc2ccccc12)C1CCS(=O)(=O)C1 (stereo unspecified) | 13% | 0% | 19µM* | 2% | -1% | -2%
COc1ccc(NC(=S)NC(=O)c2ccc(Br)o2)cc1 | 3.2µM* | 8.9µM* | 9.5µM* | u | u | u
CN(C)c1ccc(C(=O)NNC(=O)Nc2ccccc2)cc1 | 24% | -6% | -1% | 17% | u | 5%
O=S(=O)(N1CCCCC1)N1CCN(CC(O)COc2ccc3cc(Br)ccc3c2)CC1 (stereo unspecified) | -12% | -53% | 0% | -6% | 13µM* | 1%
O=C(Nc1ccc2c(c1)OCO2)c1cc(C2CC2)on1 | 1.4µM* | 11µM* | 4.3µM* | 1.6µM* | u | 2.1µM*
O=C(CS(=O)(=O)c1cccc2nsnc12)NCc1ccccc1Cl | x | x | 7% | x | x | x
COc1ccc(-n2cc(CNCCc3cnc[nH]3)c(-c3cccc(F)c3)n2)cc1 | -21% | -84% | 19µM* | -5% | 1% | 2%
Cc1cccc(C)c1NC(=O)c1cccc(COc2cc(Cl)ccc2Cl)c1 | 16% | 13µM* | -6% | 15% | u | 16%
COc1ccc(C2Nc3cccc4cccc(c34)N2)cc1 | -2% | -4% | u | 13% | 11% | 2%
CC(C)(C)C(=O)Nc1nnc(SCC(=O)Nc2ccc3c(c2)OCO3)s1 | -6% | -9% | 4% | -3% | -17% | 0%
Cc1ccc(NC(=O)c2oc3ccc(S(=O)(=O)N4CCOCC4)cc3c2C)cc1C | -2% | 1% | -13% | -1% | u | 8%
CC(=O)Nc1c(-c2ccc3ccccc3c2)nc2ccccn12 | u | x | 1.9µM* | u | u | 21µM*
O=C(O)c1ccc(N/N=C/c2ccc(F)c(F)c2)cc1 | 0.32µM* | 1.4µM* | 1.7µM* | 0.32µM* | u | 5.2µM*
O=C(NCc1ccncc1)C(=O)Nc1nc(C23CC4CC(CC(C4)C2)C3)cs1 | -6% | -38% | -19% | -9% | 18µM* | -13%
COc1ccccc1N(C)S(=O)(=O)c1ccc(C(=O)Nc2cccc(Br)c2)cc1 | x | x | x | x | 18µM* | -18%
CCc1ccccc1N(CC(=O)NC1CCCC1)C(=O)CNC(=O)c1cccs1 | -5% | x | 0% | -2% | -4% | -15%
O=C(O)C1CCN(c2ccccc2[N+](=O)[O-])CC1 | 14% | 15% | 5% | 3% | -19% | 0%
O=C1N/C(=C\c2nc3ccccc3s2)c2ccccc21 | 0.28µM* | x | 0.19µM* | 1µM* | u | 0.58µM*
NC(=O)c1cnn2c(C(F)(F)F)cc(-c3ccccc3)nc12 | x | -8% | 2% | x | x | x
COc1ccc(/C=C(/NC(=O)c2ccco2)C(=O)NCc2ccco2)cc1OC | 7% | x | -2% | -7% | 18% | 8%
COc1ccc(CN2C(=O)CN=C2Nc2cc(C)ccc2C)cc1 | 30% | -21% | -1% | 13% | u | 18µM*
O=C(Nc1cccc(-c2cnc3ccccc3n2)c1)c1ccco1 | 3% | 0% | u | 4% | u | 4%
O=C(Cc1ccccc1)NC(=S)Nc1ccc2oc(-c3ccccc3)nc2c1 | u | 11µM* | u | u | u | u
COc1cc(/C=C/C(=O)OCC(=O)Nc2cc(S(=O)(=O)N3CCOCC3)ccc2Cl)cc(OC)c1OC | x | x | x | x | 18µM* | -1%
O=[N+]([O-])c1ccc(-c2nc(=S)c3c(o2)CCCC3)cc1 | 29% | 13% | u | 30% | u | 3%
